We go through 92 compounds from PubChem BioAssay AID588397 (National Center for Advancing Translational Sciences (NCATS), 2011).

Among all 1,300 compounds or so, about 1,000 (77%) were called active. Another 7% or so got no clear call; they are omitted. Calls come from the whole dose curve; as a rule, active = well fitted inhibition curve with a large enough effect; inconclusive = small, poorly fitted or top-dose-only effect; inactive = no such curve, though single readings can be large or run the other way. So high a share suggests a set chosen from earlier hits. Some of the results follow.
% is set by controls: 0 for no effect and ±100 for the full control effect; potency is the fitted concentration of half-maximal effect.

This assay in a line: qHTS of small molecules that selectively kill Giardia lamblia: Hit Validation.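 Note: viability measured as ATP content by luminescence so killing lowers signal; nearly all actives have a fitted effect of over 65% in size.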 The note with it: Giardia lamblia trophozoite viability, dose-response; series mostly up to 38.3 µM; activity change, negative = killing: at the top concentration. An outline of the steps: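 Luminescent ATP signal served as the viability read-out, measured 15-30 min after adding ATP detection reagent to trophozoites that had been incubated with compounds for 48 hrs at 37 deg C anaerobically at 100 cells/well.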
(qHTS replaces the single test concentration by a dilution series.)
In the case of `O=C(NCc1nnnn1-c1ccc(F)cc1)c1ccc([N+](=O)[O-])o1`, the Potency was 1450 nM (active).
On to `Cc1onc(-c2ccccc2Cl)c1C(=O)NNC(=O)c1ccc(F)cc1`, for which the “activity change, negative = killing” value was -38.8% (inactive).
On the same count and under the same terms, as for `Cn1c(CNC(=O)c2ccccc2F)cc2ccccc21`, the figure is 11% (inactive).
On to `Cc1c(Cl)cccc1N=c1c([N+](=O)[O-])nn(-c2ccccc2)n1O`, for which the Potency is 516 nM (active).
In the case of `COc1cc2nc(N3CCN(c4cc(C)ccc4C)CC3)nc(N)c2cc1OC`, the Potency is 4100 nM (active).
`Cc1ccc(CC(=O)Nc2ncc([N+](=O)[O-])s2)cc1`: the Potency was 130 nM (active).
In the case of `CSCCC(NC(=O)OC(C)(C)C)C(=O)Oc1ccc2c(=O)c(-c3ccc4c(c3)OCCO4)coc2c1` (configuration not stated), the Potency was 1030 nM (active).
Regarding `Cc1cc(N)ccc1N=Nc1c(C)n(C)n(-c2ccccc2)c1=O`, the Potency was 729 nM (active).
Regarding `O=C(NCc1ccccn1)C1CCCN(S(=O)(=O)c2cc(Cl)ccc2Cl)C1` (configuration not stated), the Potency was 1030 nM (active).
Turning to `CN1C2=CC=CC=CC2=[N+](C)C12C([N+](=O)[O-])=CC(=[N+]([O-])[O-])C=C2[N+](=O)[O-]` (configuration not stated), the Potency was 206 nM (active).
For `Cc1ccc(C)c(Sc2ccc(NC(=O)CCl)cc2)c1`, the Potency is 918 nM (active).
With `CCOC(=O)c1c(C)oc2c1C(=O)c1ccccc1C2=O`, the Potency was 5160 nM (active).
On the same count and under the same terms, next, `NCCCn1c(C(=O)c2cc(Cl)c(N)c(Cl)c2)c2ccc(C(F)(F)F)cc2[n+]1[O-]`: 1450 nM (active); `COc1ccccc1NS(=O)(=O)c1cccc(C(=O)N/N=C/c2ccc([N+](=O)[O-])o2)c1`: 4100 nM (active); `N/C(=N\N=Cc1ccc2c(c1)OCO2)NN=Cc1ccc2c(c1)OCO2`: 4100 nM (active).
As to `O=C(O)c1cccc(NC(=S)NC(NC(=O)c2ccccc2[N+](=O)[O-])C(Cl)(Cl)Cl)c1` (configuration not stated), the “activity change, negative = killing” value is -9.8% (inactive).
Consider `CCC1CCCCN1C(=O)c1ccc([N+](=O)[O-])o1` (configuration not stated), for which the Potency was 1830 nM (active).
Turning to `Clc1ccccc1CSc1nc2ccncc2[nH]1`, the Potency is 3650 nM (active).
As to `CC(NC(=O)c1ccc([N+](=O)[O-])o1)C1CC2CCC1C2` (configuration not stated), the Potency was 1450 nM (active).
Turning to `COc1ccccc1C(=O)NC(=O)OCCn1c(C)cnc1[N+](=O)[O-]`, the Potency was 579 nM (active).
As to `O=C(CCN1C(=O)c2ccccc2C1=O)NCc1ccc(F)cc1`, the “activity change, negative = killing” value was -5.49% (inactive).
For the compound `COc1ccc2c3n([n+]([O-])c2c1)CCN=C3c1ccc(C)cc1`, the Potency was 365 nM (active).
Take `CCN(CC)CC(=O)Nc1c(C)cccc1C`: the “activity change, negative = killing” value is 2.88% (inactive).
Turning to `COc1cc(NC(=O)c2ccc([N+](=O)[O-])o2)ccc1NC(=O)c1cccs1`, the Potency is 818 nM (active).
In the case of `Cc1ccccc1NCC(=O)N/N=C\c1ccc([N+](=O)[O-])s1`, the Potency was 3260 nM (active).
As for `O=S(=O)(c1ccccc1)N1CCN(S(=O)(=O)c2ccccc2)CC1`, the “activity change, negative = killing” value was 7.64% (inactive).
With `CN1N/C(=C\c2ccccc2)N=C2C(=O)N(C)C(=O)N=C21`, the Potency is 259 nM (active).
Still for that read-out and setting: as for `Cc1cccc(-n2nc([N+](=O)[O-])c(=NC3CCN(Cc4ccccc4)CC3)n2O)c1`, the figure is 729 nM (active).
`O=C1SCCN1N=Cc1ccc([N+](=O)[O-])o1`: the Potency is 326 nM (active).
For `Cc1ccc(NC(C)C(=O)N/N=C/c2ccc([N+](=O)[O-])s2)cc1` (configuration not stated), the Potency is 2900 nM (active).
On the same count and under the same terms, next, `CCCC(=O)NC(=S)NNC(=O)c1ccc([N+](=O)[O-])cc1`: 410 nM (active); `CCOC(=O)N1C(C)CN(/[N+]([O-])=N/Oc2ccc([N+](=O)[O-])cc2[N+](=O)[O-])CC1C` (configuration not stated): 5790 nM (active); `c1csc(-c2ccc(N3CCOCC3)nn2)c1`: 3650 nM (active).
Take `CCOP(=O)(OCC)c1cccc(P(=O)(c2ccccc2)c2ccccc2)c1O`: the “activity change, negative = killing” value was 3.15% (inactive).
As to `Cc1nc2cc(NC(=O)c3ccc([N+](=O)[O-])s3)ccc2s1`, the Potency is 650 nM (active).
As to `Cn1c([N+](=O)[O-])cnc1COC(N)=O`, the Potency is 1160 nM (active).
For the compound `CN(Cc1ccccc1)C(=O)c1ccc([N+](=O)[O-])o1`, the Potency was 3650 nM (active).
The same measure, in the same setting: as for `Cc1cc(C(=O)COC(=O)c2cccc(NS(C)(=O)=O)c2)c(C)n1CC1CCCO1` (configuration not stated), the figure is 4100 nM (active); as for `COc1ccc2nc3cc(Cl)ccc3c(Nc3ccc(O)c(CN4CCN(C)CC4)c3)c2c1`, 10300 nM (active); as for `O=C(Cc1ccc2c(c1)OCO2)NN=Cc1ccc([N+](=O)[O-])o1`, 918 nM (active).
Regarding `c1ccc(CNc2ncnc3ccccc23)cc1`, the “activity change, negative = killing” value was 8.27% (inactive).
Consider `CN(C)C(=O)CCc1ccc2c3c([nH]c2c1)[C@]1(CCC2CCCC2)[C@@H](C(=O)N2CCOCC2)C[C@H](CC(=O)NCCN2CCOCC2)C(=O)N1CC3`, for which the “activity change, negative = killing” value was -13.7% (inactive).
With `O=C(c1ccco1)N1CCN(c2c([N+](=O)[O-])nn(-c3cccc(Cl)c3)[n+]2[O-])CC1`, the Potency is 2590 nM (active).
As to `O=C(Cn1ccnc1[N+](=O)[O-])NCc1ccccc1`, the Potency is 1300 nM (active).
Regarding `O=C(Nc1ccccc1O)c1ccc([N+](=O)[O-])cc1`, the Potency was 9180 nM (active).
The same measure, in the same setting: as for `O=S(=O)(Nc1cc(Sc2cccc3cccnc23)c(O)c2ccccc12)c1ccc(F)cc1`, the figure is 11600 nM (active); as for `COc1ccc(-c2cn3ccsc3n2)cc1`, 9180 nM (active); as for `CC(=NN1CC(=O)NC1=O)c1ccc([N+](=O)[O-])o1`, 1450 nM (active).
For `Cc1cc2nc(-c3ccc[nH]c3=O)[nH]c2cc1C`, the Potency was 729 nM (active).
With `COc1ccc(Cc2nnc(NC(=O)Nc3ccccc3F)s2)cc1OC`, the “activity change, negative = killing” value is -18.3% (inactive).
Regarding `O=C(N/N=C\c1ccc([N+](=O)[O-])o1)C1COc2ccccc2O1` (configuration not stated), the Potency is 818 nM (active).
Regarding `Cc1ccc(CSc2nnc(Cn3c(=O)sc4ccccc43)n2C)cc1`, the “activity change, negative = killing” value is -21.4% (inactive).
For the compound `COc1ccc(C(=O)Nc2ccc3[nH]ccc3c2)cc1`, the Potency is 410 nM (active).
On the same count and under the same terms, as for `O=C(COc1cccnc1[N+](=O)[O-])c1c[nH]c2ccccc12`, the figure is 5160 nM (active); as for `CCc1ccc(C(=O)/C=C/c2ccc([N+](=O)[O-])o2)cc1`, 1300 nM (active).
The same measure, in the same setting: next, `O=C(Nc1ncc([N+](=O)[O-])s1)c1ccc2c(c1)OCO2`: 259 nM (active); `O=C(N/N=C/c1ccc([N+](=O)[O-])o1)c1cn(-c2ccccc2)nc1-c1ccc(F)cc1`: 516 nM (active).
With `Cc1ccccc1-c1nc2c(=O)n(C)c(=O)nc-2n(C)n1`, the Potency was 115 nM (active).
On the same count and under the same terms, next, `COc1cc2c(cc1OC)CN(C(=O)c1ccc([N+](=O)[O-])o1)CC2`: 2050 nM (active); `O=C(Nc1ccccn1)c1ccc([N+](=O)[O-])o1`: 1630 nM (active).
Turning to `Cc1cc(C)cc(N=c2c([N+](=O)[O-])nn(-c3ccc(Cl)cc3)n2O)c1`, the Potency was 1300 nM (active).
With `CN(C)c1ccc(N=Nc2ccccc2C(=O)OCC(=O)N2CCCC2)cc1`, the Potency was 1450 nM (active).
Consider `O=C(N/N=C/c1ccc([N+](=O)[O-])o1)c1cn(-c2ccccc2)nc1-c1ccccc1`, for which the Potency is 818 nM (active).
`O=C1NCCN1c1ncc([N+](=O)[O-])s1`: the Potency is 103 nM (active).
`COc1ccc(NC(C)C(=O)N/N=C/c2ccc([N+](=O)[O-])s2)cc1` (configuration not stated): the Potency is 1630 nM (active).
For `Cc1ccc(OCC(=O)Nc2nc(C)c(Cl)cc2Cl)c([N+](=O)[O-])n1`, the Potency is 5790 nM (active).
On to `COc1cccc(CNCc2cccc(Br)c2)c1OC`, for which the “activity change, negative = killing” value was 7.37% (inactive).
Take `CNN/C(N=Cc1ccc([N+](=O)[O-])s1)=N\S(=O)(=O)c1cc(C)c(Cl)cc1SCc1ccccc1`: the Potency was 1030 nM (active).
For `Cc1ccc(NC(=O)Cn2cnc([N+](=O)[O-])c2)cc1C`, the Potency is 8180 nM (active).
Same read-out and setting: as for `Cc1ccc(OCC(=O)N/N=C/c2ccc([N+](=O)[O-])o2)cc1`, the figure is 729 nM (active).
Take `O=C(Nc1ccc(N2CCOCC2)c(Cl)c1)c1ccc([N+](=O)[O-])o1`: the Potency is 729 nM (active).
Still for that read-out and setting: next, `Cc1c(C(=O)c2ccc(Cl)cc2[N+](=O)[O-])c2ccccn2c1CCC#N`: 410 nM (active); `COc1cc2nc(N3CCCCC3)nc(NC3CCN(Cc4ccccc4)CC3)c2cc1OC`: 2050 nM (active); `O=C1NC(=O)/C(=C\c2ccc(Oc3ccc([N+](=O)[O-])cn3)cc2)S1`: 9180 nM (active).
With `CC(Oc1ccccc1)C(=O)Nc1nnc(S(=O)(=O)N2CCCCC2)s1` (configuration not stated), the Potency was 3650 nM (active).
Regarding `O=C(COc1cccnc1[N+](=O)[O-])Nc1ccc(Cl)cc1F`, the Potency was 1830 nM (active).
As for `O=[N+]([O-])c1ccc2nc(CO)[nH]c2c1`, the Potency is 2310 nM (active).
`C/C(=N\NC(=O)COc1ccc(C)cc1Br)c1cc([N+](=O)[O-])cs1`: the Potency was 1630 nM (active).
With `COc1ccc(NC(=O)c2ccco2)c(NC(=O)c2ccc([N+](=O)[O-])cc2)c1`, the Potency is 4100 nM (active).
On to `COc1ccc(C(=O)c2c3ccc(C(F)(F)F)cc3[n+]([O-])n2CCCN)cc1`, for which the Potency was 1300 nM (active).
For the compound `Cc1ccccc1NC(=O)c1ccc([N+](=O)[O-])o1`, the Potency is 1830 nM (active).
Regarding `O=C(COc1ccccc1)N/N=C/c1ccc([N+](=O)[O-])o1`, the Potency was 460 nM (active).
With `CN(C)c1ccc(/C=C/c2ccc3cc(N)ccc3n2)cc1`, the Potency was 183 nM (active).
As to `Cc1cc(O)ccc1N1C(=O)c2cccc3cc([N+](=O)[O-])cc(c23)C1=O`, the Potency is 2900 nM (active).
For `O=C1C[C@@H](c2ccc(O[C@@H]3O[C@H](CO)[C@@H](O)[C@H](O)[C@H]3O)cc2)Oc2cc(O)ccc21`, the “activity change, negative = killing” value was -10.6% (inactive).
For `CN1CCN(C(=O)/C=C/c2ccc([N+](=O)[O-])o2)CC1`, the Potency was 818 nM (active).
With `Clc1ccc2c(N/N=C/c3ccccc3Br)ccnc2c1`, the Potency was 1630 nM (active).
As to `CN(C)c1ccc(/C=C/c2ccc3ccccc3n2)cc1`, the Potency is 460 nM (active).
As to `O=C(COC(=O)c1ccccc1)Nc1ncc([N+](=O)[O-])s1`, the Potency is 3650 nM (active).
As for `O=C(c1ccc(CSc2nc3ccncc3[nH]2)cc1)N1CCCCCC1`, the Potency was 1160 nM (active).
On to `CC(OC(=O)c1ccc([N+](=O)[O-])s1)C(=O)NC1CCCCC1C` (configuration not stated), for which the Potency was 3650 nM (active).
With `CC(NC(=O)c1ccccc1F)c1nnc(SCC(=O)NC2CCCC2)n1C` (configuration not stated), the “activity change, negative = killing” value is -17% (inactive).
